# CYP2C9 inhib – inhibitors of human CYP2C9 | P11712 | CYP2C9 Supersomes, luciferin-H conversion, luminescence | inhibition, % at 5 µM | 96,000 tested, 20% active | AID 777;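 active means blocking of liver enzyme CYP2C9 beyond about 50% at 5 µM, limit read from the data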
# CYP2C19 inh – human CYP2C19 inhibition; P33261; CYP2C19 Supersomes, luciferin-H EGE luminescence, 30 min; inhibition, % at 5 µM; 96,000 tested, 21% active;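 active means CYP2C19 inhibition above a set limit at 5 µM in the primary screen, cut at about 50% in these data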;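 further: plate controls were negative control wells for no effect and 2.5 mM tranylcypromine positive control for full effect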
# Target sequence (P33261 whole entry, looked up): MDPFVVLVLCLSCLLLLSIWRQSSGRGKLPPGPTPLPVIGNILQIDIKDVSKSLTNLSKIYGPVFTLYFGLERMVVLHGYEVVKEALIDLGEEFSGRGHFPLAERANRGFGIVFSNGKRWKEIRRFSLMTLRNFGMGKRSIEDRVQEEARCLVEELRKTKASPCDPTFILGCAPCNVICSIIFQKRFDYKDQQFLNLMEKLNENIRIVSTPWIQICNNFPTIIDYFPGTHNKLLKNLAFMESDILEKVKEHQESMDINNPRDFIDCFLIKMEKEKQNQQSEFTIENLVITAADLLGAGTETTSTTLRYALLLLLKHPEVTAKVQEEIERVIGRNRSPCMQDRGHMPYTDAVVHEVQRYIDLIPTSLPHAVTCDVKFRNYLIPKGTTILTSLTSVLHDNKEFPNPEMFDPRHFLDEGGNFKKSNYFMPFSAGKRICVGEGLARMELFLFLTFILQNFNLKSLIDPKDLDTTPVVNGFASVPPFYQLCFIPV
# PostGolgi yeast – growth inhibition of a yeast mutant, post-Golgi transport screen. post-Golgi transport phenotypic cell assay. inhibition, % at 10 µM. 98,000 tested, 0.9% active. AID 739;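 further: yeast cells grown in 1536-well plates; yeast grown about 18 h at 30C before absorbance read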
# PostGolgi ctrl – inhibits growth of the yeast control strain; efflux-deficient yeast background strain, growth absorbance A615, 16 h; inhibition, % at 10 µM; 98,000 tested, 5% active
# CYP2C9 activ – increases human cytochrome P450 2C9 activity | P11712 | activation factor at 5 µM | 96,000 tested, 1.4% active | AID 1024 | recombinant CYP2C9, luciferin-H conversion, luminescence; stronger effect = higher value; factor 1 = untreated enzyme, 0 = blocked;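 active means activation factor of 2 or more for CYP2C9 at a 5 µM dose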;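 further: 0 = sulfaphenazole-blocked wells and 1 = vehicle-only wells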
# CYP2C19 act – activators of human cytochrome P450 2C19; P33261; AID 1025; recombinant CYP2C19, luciferin-H EGE luminescence; stronger effect = higher value; 0 = fully inhibited enzyme, 1 = untreated enzyme; 96,000 tested, under 10 active; activation factor at 5 µM;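 active means activation factor of at least 2 at 5 µM in the primary screen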;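 further: 0 = wells with 2.5 mM tranylcypromine and 1 = vehicle-only wells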
# Active calls of the source: *; / = no result shown. This is a sample that favours compounds with a hit; in the whole collection about 32% have one here. Unless noted, no stated cut-off is given here; in the data, active means inhibition above about 30%; inactive means the rest.
SMILES,CYP2C9 inhib,CYP2C19 inh,PostGolgi yeast,PostGolgi ctrl,CYP2C9 activ,CYP2C19 act
COc1ccc(NC(=O)CCn2nc(C)cc2C)cc1,-43,68*,10,15,1.4,0.3
CCOC(=O)c1sc2nc(CC(=O)OC)nc(NCc3ccc(Cl)cc3)c2c1C,7,7,-7,13,0.9,0.9
COc1ccc(N2CCN(C(=O)CSc3nnc4c5cc(C)ccc5n(C)c4n3)CC2)cc1,56*,81*,-4,9,0.4,0.2
CC(=O)c1cccc(NC(=O)Oc2ccccc2)c1,10,14,-4,6,0.9,0.9
COC(=O)c1sc(N)c(C(=O)OC)c1COC(=O)C1CC(=O)N(Cc2ccco2)C1 (stereo not given),91*,79*,11,4,0.1,0.2
O=C(c1ccccc1)N1CCC(c2nc3c(nnn3Cc3ccco3)c(=O)[nH]2)CC1,53*,14,-3,1,0.5,0.9
O=C(O)c1ccccc1C(=O)OCCCCOC(=O)c1ccccc1C(=O)O,5,-6,4,2,0.9,1.1
COc1cc(C(=O)NCCc2cn3ccccc3n2)cc(OC)c1OC,13,7,-3,7,0.9,0.9
O=C(Nc1ccn(Cc2c(F)c(F)cc(F)c2F)n1)c1ccc(COc2cc(Cl)ccc2Cl)o1,19,13,13,-1,0.8,0.9
Cc1c(S(=O)(=O)N2CCOCC2)c(=O)n(C)c(=O)n1C,1,10,8,4,1,0.9
Cc1ccc(CNC(=O)C2C3C=CC(C3)C2C(=O)O)cc1 (stereo not given),13,53*,-1,4,0.9,0.5
Cc1ccccc1Nc1nc(Nc2ccccc2C)nc(SC2=NCCS2)n1,77*,54*,-1,23,0.2,0.5
COc1cccc(NC(=S)NNC(=O)c2ccccc2OC(F)F)c1,64*,29,-2,7,0.4,0.7
CCOC(=O)c1cccc(NC(=O)C2CCCN(S(=O)(=O)c3c(C)n[nH]c3C)C2)c1 (stereo not given),88*,66*,0,5,0.1,0.3
CCc1ccc2[nH]c(=O)c(CN(CCCN3CCOCC3)C(=O)Nc3ccc(Cl)cc3)cc2c1,38,39,4,25,0.6,0.6
COc1cc(C(=O)Nc2nnc(-c3sccc3C)s2)cc(OC)c1OC,-19,-12,0,36*,1.2,1.1
O=C(NCc1ccccn1)c1ccc(COc2ccc(Cl)cc2)o1,5,8,-2,10,0.9,0.9
COCCNC(=O)c1c(N)n(-c2ccccc2)c2nc3ccccc3nc12,19,15,4,7,0.8,0.9
Cc1ccc(-n2nnnc2SCC(=O)c2cc(C)n(-c3cc(C)on3)c2C)c(C)c1,-22,31,3,17,1.2,0.7
O=C(CSC(=S)N1CCOCC1)N1N=CCC1c1ccccc1 (stereo not given),15,0,2,-1,0.8,1
Cc1cc(NC(=O)CSc2nc3c(sc4ccccc43)c(=O)n2CCc2ccccc2)n[nH]1,36,94*,-7,14,0.6,0.1
COc1ccc2c(c1)[nH]c1c(=O)n(CCc3cnc[nH]3)cnc12,96*,85*,-3,2,0,0.2
Fc1ccc(CSc2nc3ccccc3[nH]2)cc1,56*,93*,14,12,0.4,0.1
OC12CCCCC1C(c1ccc3c(c1)OCO3)N(Cc1ccccc1F)CC2 (stereo not given),95*,98*,2,10,0.1,0
CCS(=O)(=O)c1nc2ccccc2n1CC(=O)N1CCCCC1,/,/,9,4,/,/
SMILES,CYP2C9 inhib,CYP2C19 inh,PostGolgi yeast,PostGolgi ctrl,CYP2C9 activ,CYP2C19 act
CCOCCCn1c(SCC(=O)Nc2ccc(C(N)=O)cc2)nc2ccccc2c1=O,18,56*,5,9,0.8,0.4
CC(C)c1nnc(NC(=O)CSc2nc3ccccc3s2)s1,43,-3,-9,5,0.6,1
COC(=O)c1ccccc1NC(=O)CSCC(=O)Nc1ccccc1OC,-42,47,-2,2,1.4,0.5
CCC(=O)c1ccc(OCC(O)CN2CCN(S(=O)(=O)N3CCCCC3)CC2)cc1 (stereo not given),72*,52*,1,4,0.3,0.5
CCOC(=O)C1C2C=CC3(CN(c4ccc(Cl)c(F)c4)C(=O)C13)O2 (stereo not given),/,/,0,2,/,/
COc1ccc(-c2nn(-c3ccccc3)cc2/C=N/NS(=O)(=O)c2ccccc2)cc1,63*,8,13,11,0.4,0.9
N#CC1(c2ccccc2)CCCN1C(=O)c1ccc(Br)cc1 (stereo not given),60*,64*,0,6,0.4,0.4
CCOC(=O)c1ccccc1NC(=O)CSc1nnc(Cc2cccn2C)n1-c1ccc(F)cc1,57*,24,-4,10,0.4,0.8
O=C(CN(Cc1ccccc1)S(=O)(=O)c1ccc2c(c1)OCCO2)Nc1ccc2c(c1)OCCO2,96*,43,-1,18,0,0.6
